Data reported in PubChem BioAssay (NCATS).
Where “and” joins values, the source holds several entries; their conditions need not be identical. Equal values may be shown once. Records with an inconclusive call do not appear. Calls of active or inactive are those of the source. Unless noted, the call rests on the fitted dose curve; in most records, active means well fitted curve in the direction sought with a large enough effect; inconclusive means small, poorly fitted or top-dose-only effect, or another doubt; inactive means no such curve, though single readings can be large; an effect the other way counts as inactive or inconclusive.

Tests used:
[1] = Cell Viability - SH-SY5Y (AID 544); conditions: SH-SY5Y neuroblastoma cell viability; viability change, negative = cytotoxic: at 92.2 µM (top of the series);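 further: 0% = DMSO alone and -100% = 100 µM tamoxifen; nearly all actives have a fitted effect of over 55% in size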
Outline: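 Luminescent ATP read-out (CellTiter-Glo) measures loss of viable SH-SY5Y neuroblastoma cells after 40 hr compound exposure at 37 °C. AC50 values derive from standard Hill modelling of qHTS concentration-response data.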

[2] = Cellular Toxicity (caspase-3) Hek293 (AID 664);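 further: cells exposed to compound for 16 h at 37 °C before readout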
Outline: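 Cells plated, 5 hr at 37 °C; compounds added; 16 hr at 37 °C; Caspase-Glo 3/7 reagent, 20 min RT; luminescence read. Activation expressed relative to DMSO and 100 uM tamoxifen, AC50 by Hill model.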

[3] = MultiTox-Fluor Cytotoxicity Assay - LYMP1-001 - Live Cells (AID 947); further: potency means the concentration at half of the fitted maximal effect
[4] = Cell Viability - LYMP1-003 - Assay at 40 hr (AID 964); further: nearly all actives have a fitted effect of over 60% in size; further: potency means the concentration at half of the fitted maximal effect
Outline: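 Cells were seeded at 2500 per well and incubated 5 hr at 37 C. Compounds were added across a concentration series and left 40 hr at 37 C. CellTiter-Glo was added for 30 min at room temperature before luminescence reading.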

[5] = Cell Viability - LYMP2-011 (AID 969);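 further: cells exposed to compound for 24 hours; nearly all actives have a fitted effect of over 60% in size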; further: potency means the concentration at half of the fitted maximal effect;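 on viability change, negative = cytotoxic: 0% = DMSO only and full inhibition = 92 µM tetraoctylammonium bromide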
Outline: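 2500 cells/well, 5 hr 37 C; compound added, 24 hr 37 C; CellTiter-Glo 30 min RT; luminescence. qHTS concentration-response, Hill-equation AC50. Tetraoctylammonium bromide positive control.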

[6] = Cell Viability - LYMP2-021 (AID 974);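 further: compound exposure lasts 24 hours at 37 °C; nearly all actives have a fitted effect of over 55% in size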; further: potency means the concentration at half of the fitted maximal effect
Outline: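 Plate 2500 lymphoblastoid cells per well and incubate 5 hr at 37 C. Add compounds over a concentration range and incubate 24 hr at 37 C. Add CellTiter-Glo, wait 30 min at room temperature, read luminescence.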

[7] = Cell Viability - LYMP2-023 (AID 975);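 further: cells exposed to compound for 24 hours at 37 °C; nearly all actives have a fitted effect of over 55% in size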; further: potency means the concentration at half of the fitted maximal effect
Outline: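 2500 cells/well, 5 hr 37 C; cpd 24 hr 37 C; CellTiter-Glo, 30 min RT; luminescence. qHTS conc-response, Hill fit -> AC50. Pos ctrl tetraoctylammonium bromide.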

[8] = Cell Viability - LYMP2-002 (AID 977);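 further: compound exposure lasted 24 h at 37 °C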; further: potency means the concentration at half of the fitted maximal effect
Outline: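 Cytotoxicity is scored as concentration-dependent loss of cellular ATP in a human lymphoblastoid line after 24 hr compound treatment at 37 C. AC50 is obtained by modelling concentration-response data with the Hill equation.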

[9] = Cell Viability - LYMP2-018 (AID 985);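 further: compound exposure lasted 24 hr at 37 °C; nearly all actives have a fitted effect of over 50% in size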; further: potency means the concentration at half of the fitted maximal effect
Outline: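 Luminescent ATP signal (CellTiter-Glo, read after 30 min at room temperature) reports viable cells after 24 hr compound treatment at 37 C. Concentration-response data were fitted to the standard Hill equation for AC50.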

[10] = Cell Viability - LYMP2-020 (AID 986); further: nearly all actives have a fitted effect of over 55% in size; further: potency means the concentration at half of the fitted maximal effect
Outline: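 Luminescent ATP signal (CellTiter-Glo, 30 min at room temperature) is the read-out after 24 h compound treatment of lymphoblastoid cells at 37 C. AC50 values come from Hill-equation fits across concentrations.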

[11] = Cell Viability - LYMP2-026 (AID 989); further: nearly all actives have a fitted effect of over 50% in size; further: potency means the concentration at half of the fitted maximal effect
Outline: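 Luminescent ATP signal (CellTiter-Glo, 30 min room temperature) measures viable lymphoblastoid cells after 24 hr compound treatment at 37 C. Decreased ATP reflects acute toxicity; AC50 values come from Hill-equation modeling.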

[12] = Cell Viability - LYMP1-002 - Assay at 40 hr (AID 994); further: nearly all actives have a fitted effect of over 60% in size; further: potency means the concentration at half of the fitted maximal effect;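 on viability change, negative = cytotoxic: 0% = DMSO only and full inhibition = 92 µM tetraoctylammonium bromide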
Outline: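 Luminescent ATP signal served as the viability readout, with decreases taken as toxicity. Cells were treated with compounds across a concentration range for 40 hours at 37 C, and AC50 values came from standard Hill modeling.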

[13] = target: Peroxisome proliferator-activated receptor gamma (Homo sapiens) (UniProt P37231); experiment: qHTS assay for small molecule agonists of peroxisome proliferator-activated receptor gamma signaling (AID 588536; active means well fitted curve in the direction sought with a large enough effect in the signal ratio, with a control signal flat, not every such curve was filed as active; the % refers to the signal ratio;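 further: 0% = DMSO basal wells and 100% = rosiglitazone at 2 µM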)
Peroxisome proliferator-activated receptor gamma (Homo sapiens), sequence (P37231 whole entry, looked up): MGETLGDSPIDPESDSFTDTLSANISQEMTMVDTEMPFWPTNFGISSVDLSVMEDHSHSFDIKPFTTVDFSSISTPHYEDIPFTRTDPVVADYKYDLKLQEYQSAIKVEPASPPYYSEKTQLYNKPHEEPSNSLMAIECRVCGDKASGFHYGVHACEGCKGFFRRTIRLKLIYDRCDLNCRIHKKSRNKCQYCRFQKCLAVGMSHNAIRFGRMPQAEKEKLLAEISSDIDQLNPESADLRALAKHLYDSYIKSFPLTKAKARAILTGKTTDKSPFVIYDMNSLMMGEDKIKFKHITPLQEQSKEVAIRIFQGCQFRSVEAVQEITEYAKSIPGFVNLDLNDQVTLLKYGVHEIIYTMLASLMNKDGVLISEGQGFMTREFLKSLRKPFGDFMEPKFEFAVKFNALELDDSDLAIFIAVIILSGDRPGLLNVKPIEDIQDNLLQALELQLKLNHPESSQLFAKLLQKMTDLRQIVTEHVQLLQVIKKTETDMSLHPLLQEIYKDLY
Outline: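 Test agents, titrated, stimulated HEK293 UAS-bla cells overnight (16 h, 37 C). Substrate CCF4 was then added for two hours at room temperature before fluorescence reading.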

[14] = target: Vitamin D3 receptor (Homo sapiens) (UniProt P11473); experiment: qHTS assay for small molecule agonists of vitamin D receptor signaling (AID 588543; calls by dose curve;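 further: 0% = DMSO basal and 100% = reference agonist control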)
Vitamin D3 receptor (Homo sapiens), sequence (P11473 whole entry, looked up): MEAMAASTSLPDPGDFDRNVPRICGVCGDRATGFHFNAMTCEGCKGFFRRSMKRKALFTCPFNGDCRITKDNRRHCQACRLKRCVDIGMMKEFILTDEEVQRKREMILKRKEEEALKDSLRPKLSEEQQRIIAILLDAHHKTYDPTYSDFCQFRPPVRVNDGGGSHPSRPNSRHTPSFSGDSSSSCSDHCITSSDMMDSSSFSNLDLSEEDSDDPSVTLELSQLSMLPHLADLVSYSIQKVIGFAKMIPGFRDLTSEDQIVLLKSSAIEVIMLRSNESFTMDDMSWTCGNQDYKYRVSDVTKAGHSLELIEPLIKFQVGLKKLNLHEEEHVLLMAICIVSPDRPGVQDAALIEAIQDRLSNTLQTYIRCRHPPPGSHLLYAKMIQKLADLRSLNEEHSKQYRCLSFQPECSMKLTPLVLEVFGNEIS
Outline: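 qHTS in agonist mode: compound titrations stimulate a VDR-driven β-lactamase reporter in HEK293T cells over 16 h at 37 °C. Response normalized to 50 nM 1α,25-dihydroxyvitamin D3 = 100%, DMSO = 0%; Hill fitting gives EC50 and maximal response.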

[15] = qHTS assay for small molecule agonists of the antioxidant response element (ARE) signaling pathway (AID 651741; active means well fitted activation curve with a large enough effect in the signal ratio; the % refers to the signal ratio; further: potency means the concentration at half of the fitted maximal effect; on activation: % of control where 0% means no effect)
Outline: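 Quantitative HTS in HepG2 cells stably expressing an ARE-beta-lactamase reporter; 16 h compound exposure at 37 C, followed by 2 h room-temperature incubation with LiveBLAzer B/G FRET substrate and fluorescence measurement.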

[16] = target: Peroxisome proliferator-activated receptor alpha (Homo sapiens) (UniProt Q07869); experiment: qHTS assay for small molecule agonists of the peroxisome proliferator-activated receptor alpha (PPARalpha) signaling pathway (AID 651778); conditions: PathHunter PPARalpha complementation, chemiluminescence, 6 h; stronger effect = higher value; further: % of control where 0% means no effect
Peroxisome proliferator-activated receptor alpha (Homo sapiens), sequence (Q07869 whole entry, looked up): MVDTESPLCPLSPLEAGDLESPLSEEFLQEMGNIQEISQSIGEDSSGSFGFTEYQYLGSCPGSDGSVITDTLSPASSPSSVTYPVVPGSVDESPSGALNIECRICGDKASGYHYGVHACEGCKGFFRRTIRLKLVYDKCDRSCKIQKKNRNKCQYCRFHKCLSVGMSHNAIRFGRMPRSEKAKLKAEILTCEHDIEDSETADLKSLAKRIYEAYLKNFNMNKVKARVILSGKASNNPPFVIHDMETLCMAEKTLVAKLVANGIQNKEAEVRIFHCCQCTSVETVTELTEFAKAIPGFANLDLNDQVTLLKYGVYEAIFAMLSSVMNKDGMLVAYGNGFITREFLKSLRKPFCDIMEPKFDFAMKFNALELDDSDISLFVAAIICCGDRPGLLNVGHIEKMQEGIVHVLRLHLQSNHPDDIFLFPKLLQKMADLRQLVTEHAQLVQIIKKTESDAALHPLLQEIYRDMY
Outline: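 Chemiluminescence from complemented enzyme reported PPARalpha activation in cells after 6 hr of compound treatment at 37 C. The detection reagent was incubated for 60 min at room temperature, and compounds were scored as agonists.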

[17] = qHTS assay for cell viability of the p53RE-bla HCT-116 cell line (AID 743292)
Outline: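 ATP-based luminescence, 16 h compound exposure at 37 C, p53RE-bla HCT-116 cells at 4,000/well.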

[18] = target: Nuclear receptor subfamily 1 group I member 2 (Rattus norvegicus) (UniProt Q9R1A7); experiment: qHTS assay for small molecule activators of the rat pregnane X receptor (rPXR) signaling pathway (AID 651751; call rule not given here; further: 0% is about no effect); conditions: rPXR reporter cells, luciferase (One-Glo), 24 h
Nuclear receptor subfamily 1 group I member 2 (Rattus norvegicus), sequence (Q9R1A7 whole entry, looked up): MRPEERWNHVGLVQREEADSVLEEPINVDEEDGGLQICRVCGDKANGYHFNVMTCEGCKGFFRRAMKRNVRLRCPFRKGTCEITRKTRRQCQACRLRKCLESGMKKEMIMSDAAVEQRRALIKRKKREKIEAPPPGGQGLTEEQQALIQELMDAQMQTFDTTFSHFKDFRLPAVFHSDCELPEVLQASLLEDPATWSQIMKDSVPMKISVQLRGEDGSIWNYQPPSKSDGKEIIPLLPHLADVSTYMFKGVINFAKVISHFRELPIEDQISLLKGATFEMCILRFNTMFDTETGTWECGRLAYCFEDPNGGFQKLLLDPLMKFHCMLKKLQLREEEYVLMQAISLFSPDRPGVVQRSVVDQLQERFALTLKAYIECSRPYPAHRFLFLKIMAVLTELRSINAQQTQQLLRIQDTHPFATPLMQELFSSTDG

[19] = Cellular Toxicity (caspase-3) Renal Proximal Tubule (AID 667); conditions: renal proximal tubule cells; at 91.7 µM (top of the series), primary cells freshly taken from rat, solvent-only wells 0%, staurosporine 100% unless noted;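 further: cells exposed to compound for 16 hours at 37 °C before detection; 0% = DMSO basal and 100% = 10 µM staurosporine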
Outline: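 In qHTS format, rat primary proximal tubule cells seeded at 1000 per well are exposed to compounds for 16 hours at 37 °C. An increase in Caspase-Glo 3/7 luminescence indicates caspase activation.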

7G8 = experiment: qHTS profiling for inhibitors of Plasmodium falciparum proliferation (AID 504749); further: nearly all actives have a fitted effect of over 60% in size; further: potency means the concentration at half of the fitted maximal effect; conditions: P. falciparum in erythrocytes, SYBR Green DNA, 72 h; series mostly up to 12.8 µM
Outline: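 Infected RBCs, 0.3% parasitemia/2.5% Hct final; cpd 72 h, 37 C, 5% CO2; lysis buffer with saponin/triton/SYBR Green I, o/n RT dark; FI 485/535; norm. to artemisinin (0.29 uM) and DMSO.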

CCNc1nc(Cl)nc(NC(C)C)n1
inactive: Potency [1] | outcome [2] | Potency [3] | Potency [4] | Potency [5] | Potency [6] | Potency [7] | Potency [8] | Potency [9] | Potency [10] | Potency [11] | Potency [12] | outcome [13] | outcome [14] | Potency [15] | max response [16] 3.27% and 0.807% | Potency [17]

ClC1=C(Cl)C2(Cl)C3C(Cl)C=CC3C1(Cl)C2(Cl)Cl (stereo unspecified)
inactive: Potency [1] | Potency [7] | Potency [11] | Potency [12] | max response [16] 4.41% | Potency [17] | max response [18] -2.14%

COP(=S)(OC)Oc1ccc([N+](=O)[O-])cc1
inactive: Potency [1] | outcome [2] | caspase-3 activation [19] -6.77% [at 91.7 µM] | Potency [3] | Potency [4] | Potency [5] | Potency [6] | Potency [7] | Potency [8] | Potency [9] | Potency [10] | Potency [11] | Potency [12] | outcome [13] | outcome [14] | Potency [15] | max response [16] -2.98% and -2.34% | Potency [17] | max response [18] 8.93% and 0.334%

C=CCc1ccc(OC)cc1
inactive: Potency [1] | outcome [2] | caspase-3 activation [19] 1.25% [at 91.7 µM] | Potency [3] | Potency [4] | Potency [5] | Potency [6] | Potency [7] | Potency [8] | Potency [9] | Potency [10] | Potency [11] | Potency [12] | outcome [13] | Potency [15] | max response [16] 0.294% | Potency [17] | max response [18] 0.607%

O=S1OCC2C(CO1)C1(Cl)C(Cl)=C(Cl)C2(Cl)C1(Cl)Cl (stereo unspecified)
inactive: caspase-3 activation [19] 8.37% [at 91.7 µM] | Potency [5] | Potency [6] | Potency [7] | Potency [9] | Potency [10]
active: Potency [4] 39.8 µM | Potency [15] 66.8 µM

COC(=O)NC(=S)Nc1ccccc1NC(=S)NC(=O)OC
inactive: outcome [2] | caspase-3 activation [19] -3.02% | Potency [3] | Potency [5] | Potency [6] | Potency [7] | Potency [8] | Potency [9] | Potency [10] | Potency [11] | Potency [12] | outcome [13] | outcome [14] | max response [16] -4.83% and -0.925% | Potency [17] | max response [18] 13.9% and 14.6%
active: Potency [15] 37.6 µM

c1ccc(N=Nc2ccccc2)cc1
inactive: Potency [1] | Potency [4] | Potency [7] | Potency [8] | Potency [9] | Potency [10] | Potency [11] | Potency [12] | outcome [13] | outcome [14] | max response [18] -2.25% and 1.3%

ClC1=C(Cl)C2(Cl)C3C4CC(C5OC45)C3C1(Cl)C2(Cl)Cl (stereo unspecified)
inactive: Potency [1] | outcome [2] | outcome [13] | outcome [14] | max response [16] 9.76% | Potency [17]
active: Potency [3] 15.8 µM | Potency [4] 10 µM | Potency [5] 39.8 µM | Potency [6] 39.8 µM | Potency [7] 39.8 µM | Potency [8] 31.6 µM | Potency [9] 39.8 µM | Potency [10] 31.6 µM | Potency [11] 39.8 µM | Potency [12] 12.6 µM | Potency [15] 42.2 µM

C[C@H](N)[C@@H](O)c1ccccc1
inactive: Potency (7G8)

CC(=O)O[C@H]1CC[C@@]2(C)C(=CC[C@@H]3[C@H]2CC[C@]2(C)C(=O)CC[C@H]32)C1
inactive: Potency (7G8)

C[C@H]1CN(C2CCC(C#N)(c3ccc(F)cc3)CC2)CC[C@@]1(C(=O)O)c1ccccc1 (stereo partly specified)
inactive: Potency (7G8)

CC[C@@]1(c2ccc(N)cc2)CCC(=O)NC1=O
inactive: Potency (7G8)

COc1ccc2c(c1OC)CN1CCc3cc4c(cc3[C@H]1C2)OCO4
active: Potency (7G8) 3.55 µM

C[N+]1(C)[C@@H]2CC[C@H]1CC(OC(=O)[C@@H](CO)c1ccccc1)C2 (stereo partly specified)
inactive: Potency (7G8)

CC1=C2[C@@H]3OC(=O)[C@@H](C)[C@@H]3CC[C@]2(C)C=CC1=O
inactive: Potency (7G8)

CNC[C@H](O)c1ccc(O)cc1
inactive: Potency (7G8)

CC(=O)OCC(=O)[C@@H]1CC[C@H]2[C@H]3CC[C@H]4C[C@@H](O)CC[C@]4(C)[C@@H]3C(=O)C[C@@]12C
inactive: Potency (7G8)

C#CCN(C)[C@@H](C)Cc1ccccc1
inactive: Potency (7G8)

CN(C)C(=O)Oc1cc(OC(=O)N(C)C)cc([C@@H](O)CNC(C)(C)C)c1
inactive: Potency (7G8)

C[N+]1([O-])[C@@H]2CC[C@H]1CC(OC(=O)[C@@H](CO)c1ccccc1)C2 (stereo partly specified)
inactive: Potency (7G8)
